Screens from PubChem BioAssay.
VP16 counter: Gal4-VP16 reporter inhibition counter-screen; Drosophila S2 Gal4-VP16 UAS-luciferase, luminescence, 20 h; Potency, µM (series often up to 53.6 µM), for inactives: at the highest dose activity, negative = inhibition, usual class: inhibitors; hit rate 3.5% among 310,000;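 note: Gal4-VP16 expression switched on by copper sulfate through the metallothionein promoter; potency is the fitted concentration of half-maximal effect; nearly all actives have a fitted effect of over 50% in size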
ELG1 DNA repair: blocks ELG1-dependent DNA repair in HEK293T cells. HEK293T ELG1-luciferase reporter, luminescence, 16 h; DNA damage induced by 5-fluorouridine. Potency, µM (highest dose often 46.1 µM), without a hit: at the highest dose activity change, negative = inhibition, actives largely listed as inhibitors. hit rate 2.3% among 330,000; note: potency is the fitted concentration of half-maximal effect; nearly all actives have a fitted effect of over 55% in size
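Luminescence from the luciferase reporter, measured 30 min after ONE-Glo reagent at room temperature, was the read-out. Beforehand, 2,000 cells per well were exposed for 16 hr at 37 °C to 5-fluorouridine together with compound or vehicle.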
TDP1 cell noCPT: qHTS for Inhibitors of human tyrosyl-DNA phosphodiesterase 1 (TDP1): qHTS in cells in absence of CPT; DT40 Tdp1-/- hTDP1 cells, no CPT, ATP luminescence, 48 h; Potency, µM (top dose mostly 46.2 µM), without a hit: at the top dose activity change, negative = growth inhibition, most hits filed as inhibitors; hit rate 15% among 420,000; AID 686978, 2013; note: potency is the fitted concentration of half-maximal effect; nearly all actives have a fitted effect of over 55% in size
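Cells were dispensed at 400 per well, compounds added by pin tool, plates incubated ≥48 hr at 37 °C, then CellTiter-Glo added for 30 min at room temperature before luminescence reading. Line: DT40 Tdp1-/- complemented with hTDP1; camptothecin omitted.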
RORg inh: inhibitors of mouse ROR gamma transcriptional activity. AID 2551. P51450. hit rate 5.4% among 310,000. Drosophila S2 Gal4-RORgamma UAS-luciferase reporter, 20 h. Potency, µM (highest dose often 53.6 µM), inactives show at the top dose activity change, negative = inhibition, hits mostly inhibitors; note: potency is the fitted concentration of half-maximal effect; nearly all actives have a fitted effect of over 60% in size
Target sequence (P51450 whole entry, looked up, the tested form may be a part): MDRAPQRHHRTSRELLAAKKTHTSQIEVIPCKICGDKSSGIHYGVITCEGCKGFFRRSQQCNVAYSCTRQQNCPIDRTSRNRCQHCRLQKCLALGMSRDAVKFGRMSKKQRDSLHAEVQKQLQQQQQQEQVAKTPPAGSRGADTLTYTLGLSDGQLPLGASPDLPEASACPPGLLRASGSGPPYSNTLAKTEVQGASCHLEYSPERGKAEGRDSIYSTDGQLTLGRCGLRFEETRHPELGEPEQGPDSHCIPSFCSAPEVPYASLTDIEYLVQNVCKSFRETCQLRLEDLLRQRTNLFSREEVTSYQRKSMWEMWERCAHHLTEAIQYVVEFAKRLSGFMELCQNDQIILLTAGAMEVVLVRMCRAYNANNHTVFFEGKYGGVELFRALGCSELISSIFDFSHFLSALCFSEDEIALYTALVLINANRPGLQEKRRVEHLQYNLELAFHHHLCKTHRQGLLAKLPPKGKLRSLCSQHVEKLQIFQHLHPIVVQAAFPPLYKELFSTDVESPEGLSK
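Using a luciferase readout, inhibitors were identified by reduced reporter activity in Drosophila cells coexpressing a copper-inducible Gal4–ROR gamma fusion and UAS-driven Photinus luciferase, incubated 20 hr after 700 uM copper sulfate.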
TDP1 cell CPT: DT40-hTDP1 cell growth loss with CPT; hit rate 12% among 420,000; Potency, µM (highest dose often 46.2 µM), for inactives: at the top dose activity change, negative = growth inhibition, usual class: inhibitors; chicken DT40 Tdp1-/-;hTDP1 cells + 20 nM CPT, ATP luminescence, 48 h; note: potency is the fitted concentration of half-maximal effect; nearly all actives have a fitted effect of over 55% in size
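Chicken DT40 Tdp1-/- cells stably complemented with human TDP1 were seeded at 400 cells/well in medium containing 20 nM camptothecin, exposed to pin-transferred compounds, and grown at 37 °C for at least 48 hr. Viability was read as ATP luminescence.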
IL-1B inflam inh: blocks inflammasome-driven IL-1 beta release; hit rate 4.7% among 360,000; THP-1 LPS/ATP IL-1B secretion, AlphaLISA, 16 h; hits give low values; activity change, % at 57.5 µM; AID 743279; in the data active = activity change below about -50%; inconclusive = mostly about -30% to -49%
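Secreted IL-1B measured by AlphaLISA bead assay after 16 h compound exposure of THP-1 cells; compounds (final up to 57.5 uM) added 1 h before LPS (250 ng/mL) and ATP (1.25 mM) stimulation; lower signal means less secretion.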
Starred values were filed as active, the others as inactive; ? = inconclusive; / = no result shown; [ ] = remark or other dose. A selection: hits, their analogues and other compounds. The true share with any hit is near 21%. Unless noted, calls come from the whole dose curve; as a rule, active = well fitted curve in the direction sought with a large enough effect; inconclusive = small, poorly fitted or top-dose-only effect, or another doubt; inactive = no such curve, though single readings can be large; an effect the other way counts as inactive or inconclusive. % is set by controls: 0 for no effect and ±100 for the full control effect.

SMILES | VP16 counter | ELG1 DNA repair | TDP1 cell noCPT | RORg inh | TDP1 cell CPT | IL-1B inflam inh
COc1ccc(-c2noc(-c3ccccc3-c3ccccc3)n2)cc1 | 12% | 3% | -29% | 16µM* | -5% | -14
CCN(Cc1ccccc1)C(c1cccs1)c1nnnn1C1CCCCC1 (stereo not drawn) | -21% | 0% | 29µM* | 6% | ? | -8
CCc1nc2ccc(C(=O)N3CCCC(C(N)=O)C3)cn2c1N(C=O)CC (stereo not drawn) | / | / | 9% | / | 0% | 9
Cc1cc(CC(=O)O)c(C)n1-c1ccc(Cl)cc1 | 1% | / | ? | 15% | -15% | /
CC1(C(=O)NS(=O)(=O)Cc2cccc(Cl)c2)CCN1C(=O)C1(c2ccc(Cl)cc2)CCC1 (stereo not drawn) | / | / | -14% | / | -12% | -10
CCOc1ccccc1NC(=O)C1CCCCN1S(=O)(=O)c1ccccc1 (stereo not drawn) | / | 21µM* | 21µM* | / | ? | -5
COC(=O)c1sc2ccccc2c1NC(=O)c1ccc(S(=O)(=O)N2CC(C)CC(C)C2)cc1 (stereo not drawn) | -1% | -2% | 18µM* | -1% | 21µM* | 13
COc1cccc(Nc2ncnc3sccc23)c1 | -9% | ? | ? | 7% | ? | 8
O=C(NC12CC3CC(CC(C3)C1)C2)N1CCN(c2ccccc2)CC1 | -8% | -2% | ? | 17% | ? | 16
Cc1ccc(S(=O)(=O)OCC2CN3C(CCC(C)C3c3ccc(Br)cc3)C(=O)O2)cc1 (stereo not drawn) | -6%[10 µM] | / | / | 16%[10 µM] | / | /
COc1ccccc1CN(C)C(=O)COC(=O)c1c(C)noc1C | / | -1% | -22% | / | -17% | 30
CCC(C)NCCCCOc1cc(C)cc(C(C)C)c1 (stereo not drawn) | 2% | 10% | 18µM* | -7% | ? | -12
Cc1cc(Cl)ccc1NS(=O)(=O)c1ccc2c(c1)CCN2S(C)(=O)=O | / | / | 21µM* | / | ? | /
CCOc1ccc(C(=O)NCC(=O)Nc2ccc(N3CCOCC3)cc2)cc1OCC | 2% | ? | -3% | 13% | -28% | -7
C=CCN(C(C(=O)OC)C(C)C)S(=O)(=O)CCNCc1ccccc1 (stereo not drawn) | / | / | ? | / | ? | 92
Cc1oc(-c2cccc(Br)c2)nc1Cn1c(=O)cc(-c2ccccc2)c2c(C)nn(C)c21 | / | / | -17% | / | -2% | /
S=C(N/N=C/c1cccc2ccccc12)Nc1cccc(Cl)c1 | 7.9µM* | -11% | ? | 0.45µM* | -6% | 35
CCOCCCn1c(SCC(=O)Nc2ccccc2OC)nc2c(oc3ccccc32)c1=O | / | / | 26µM* | / | ? | /
c1ccc(Oc2cccc(OCCCCN3CCCC3)c2)cc1 | 1% | 6% | 18µM* | -17% | ? | 0
O=C(Nc1ccc(Cl)c(-c2nc3ccccc3[nH]2)c1)c1ccc2c(c1)OCO2 | -1% | 21µM* | 23µM* | ? | ? | 31
Cc1ccc(Nc2nc(Cl)nc3ncn(C)c23)c(C)c1 | / | / | -15% | / | -8% | -2
CCc1noc(C)c1C(=O)Nc1nnc(C2CCCCC2)s1 | ? | -7% | / | 11µM* | / | /
Cc1ccc(-c2nnn(CC(=O)N(c3ccc(F)cc3)C(C(=O)NC(C)(C)C)c3ccco3)n2)o1 (stereo not drawn) | 0% | 11% | ? | 33% | -3% | 21
COc1ccc(CCNc2nc3c(c(=O)n(C)c(=O)n3C)n2Cc2ccccc2Cl)cc1OC | / | / | 7.3µM* | / | 13µM* | /
